# In publication PMC7862700, “An all-to-all approach to the identification of sequence-specific readers for epigenetic DNA modifications on cytosine”:
# How the values were obtained:
# Assay in all cases: DAPPL (digital affinity profiling via proximity ligation, sequencing); 10 mM Tris-HCl pH 7.5, 50 mM NaCl, 1 mM DTT, 4% glycerol, room temperature, 30 min; GST-TFs on glutathione beads, 16-mer random dsDNA library, 0.1% formaldehyde crosslink after washing; high values mean tight binding
# FLI1 = molecular target: T1, FLI1 (Homo sapiens, UniProt Q01543 1-452); details: protein: recombinant; tags: N-terminal GST; dsDNA, one strand shown
# T1 sequence: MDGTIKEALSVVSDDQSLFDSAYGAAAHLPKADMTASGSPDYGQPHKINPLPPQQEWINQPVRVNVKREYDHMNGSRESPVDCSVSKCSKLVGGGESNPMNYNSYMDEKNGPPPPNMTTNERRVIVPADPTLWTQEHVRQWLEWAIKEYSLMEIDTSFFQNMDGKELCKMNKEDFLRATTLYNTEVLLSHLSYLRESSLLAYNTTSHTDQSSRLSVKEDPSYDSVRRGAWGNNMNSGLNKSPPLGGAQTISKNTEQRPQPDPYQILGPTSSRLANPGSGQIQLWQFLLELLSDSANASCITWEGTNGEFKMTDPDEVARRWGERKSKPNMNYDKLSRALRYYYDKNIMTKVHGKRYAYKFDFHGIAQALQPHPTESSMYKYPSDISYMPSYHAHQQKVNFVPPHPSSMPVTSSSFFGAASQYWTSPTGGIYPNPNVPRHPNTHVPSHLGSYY
# Method in brief: (§1)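 Beads coated with glutathione captured GST-fused human transcription factors that had been expressed in yeast, and the factors were then given DNA barcodes and pooled with a tag-only sample. The pools were incubated with 200 nmole of a random double-stranded 16-mer DNA library in Tris/NaCl/DTT/glycerol buffer for 30 min at room temperature, washed, crosslinked with 0.1% formaldehyde and proximity-ligated with BsaI/T4 ligase at 37 °C for 1 h. PCR amplification and Illumina NextSeq500 sequencing came last. Binding signal is each hexamer's read frequency for a factor divided by its frequency for the tag-only sample.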
# ELK1 = molecular target: T2, ELK1 (Homo sapiens, UniProt P19419 1-428); details: protein: recombinant; tags: N-terminal GST; dsDNA, one strand shown
# T2 sequence: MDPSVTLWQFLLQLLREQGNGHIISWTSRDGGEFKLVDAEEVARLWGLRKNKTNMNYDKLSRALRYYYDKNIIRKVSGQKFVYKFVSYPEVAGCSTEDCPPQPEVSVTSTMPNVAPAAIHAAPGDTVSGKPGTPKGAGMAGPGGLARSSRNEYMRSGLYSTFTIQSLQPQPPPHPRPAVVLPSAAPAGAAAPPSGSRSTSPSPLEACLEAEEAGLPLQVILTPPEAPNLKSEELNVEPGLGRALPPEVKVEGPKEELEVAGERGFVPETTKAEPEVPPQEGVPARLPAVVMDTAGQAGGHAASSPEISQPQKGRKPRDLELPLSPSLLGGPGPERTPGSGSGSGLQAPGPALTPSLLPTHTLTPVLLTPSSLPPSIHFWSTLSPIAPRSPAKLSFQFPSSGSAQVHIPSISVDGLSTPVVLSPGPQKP
# Method in brief: as §1
# GABPA = molecular target: T3, GABPA (Homo sapiens, UniProt Q06546 1-454); details: protein: recombinant; tags: N-terminal GST; dsDNA, one strand shown
# T3 sequence: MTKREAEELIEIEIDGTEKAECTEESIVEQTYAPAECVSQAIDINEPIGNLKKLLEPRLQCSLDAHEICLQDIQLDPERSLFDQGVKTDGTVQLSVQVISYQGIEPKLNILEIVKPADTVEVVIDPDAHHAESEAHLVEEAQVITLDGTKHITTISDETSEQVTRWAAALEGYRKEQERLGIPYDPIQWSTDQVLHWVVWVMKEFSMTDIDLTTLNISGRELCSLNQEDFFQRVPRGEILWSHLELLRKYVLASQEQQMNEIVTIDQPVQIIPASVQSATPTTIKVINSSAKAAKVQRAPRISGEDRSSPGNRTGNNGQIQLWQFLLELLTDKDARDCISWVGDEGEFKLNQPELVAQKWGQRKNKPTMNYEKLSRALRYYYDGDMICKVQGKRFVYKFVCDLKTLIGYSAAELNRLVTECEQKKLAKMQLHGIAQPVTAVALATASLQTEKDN
# Method in brief: as §1
# ERG = molecular target: T4, ERG (Homo sapiens, UniProt P11308 1-479); details: protein: recombinant; tags: N-terminal GST; dsDNA, one strand shown
# T4 sequence: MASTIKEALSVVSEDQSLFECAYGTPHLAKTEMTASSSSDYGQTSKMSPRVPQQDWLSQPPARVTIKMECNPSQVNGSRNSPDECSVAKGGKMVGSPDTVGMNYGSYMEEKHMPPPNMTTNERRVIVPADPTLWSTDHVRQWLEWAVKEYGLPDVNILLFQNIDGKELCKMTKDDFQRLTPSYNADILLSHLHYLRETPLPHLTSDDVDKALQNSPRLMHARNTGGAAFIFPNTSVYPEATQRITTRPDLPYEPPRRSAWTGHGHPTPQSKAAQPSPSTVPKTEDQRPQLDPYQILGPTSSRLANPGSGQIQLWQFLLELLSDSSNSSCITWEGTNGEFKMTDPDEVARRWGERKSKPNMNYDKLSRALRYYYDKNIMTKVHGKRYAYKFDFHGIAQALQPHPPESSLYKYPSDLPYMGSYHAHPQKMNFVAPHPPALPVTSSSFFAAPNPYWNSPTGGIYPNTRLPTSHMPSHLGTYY
# Method in brief: as §1
# ELF1 = ELF1 (Homo sapiens, UniProt P32519 1-619); details: protein: recombinant; tags: N-terminal GST; dsDNA, one strand shown
# Method in brief: as §1
# EHF = molecular target: T5, EHF (Homo sapiens, UniProt Q9NZC4 1-300); details: protein: recombinant; tags: N-terminal GST; dsDNA, one strand shown
# T5 sequence: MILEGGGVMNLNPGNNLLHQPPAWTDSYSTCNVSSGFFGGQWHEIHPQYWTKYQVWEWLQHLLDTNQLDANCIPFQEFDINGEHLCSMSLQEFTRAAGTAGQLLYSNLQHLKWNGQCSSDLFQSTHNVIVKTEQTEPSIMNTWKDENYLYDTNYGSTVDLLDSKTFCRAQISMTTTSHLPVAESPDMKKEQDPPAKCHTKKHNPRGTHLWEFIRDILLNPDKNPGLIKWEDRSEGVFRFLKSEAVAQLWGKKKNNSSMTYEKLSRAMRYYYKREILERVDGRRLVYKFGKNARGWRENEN
# Method in brief: as §1
# SPI1 = SPI1 (Homo sapiens, UniProt P17947 1-270); details: protein: recombinant; tags: N-terminal GST; dsDNA, one strand shown
# Method in brief: as §1
# SPIB = SPIB (Homo sapiens, UniProt Q01892 1-262); details: protein: recombinant; tags: N-terminal GST; dsDNA, one strand shown
# Method in brief: as §1
# ELK3 = molecular target: T6, ELK3 (Homo sapiens, UniProt P41970 1-407); details: protein: recombinant; tags: N-terminal GST; dsDNA, one strand shown
# T6 sequence: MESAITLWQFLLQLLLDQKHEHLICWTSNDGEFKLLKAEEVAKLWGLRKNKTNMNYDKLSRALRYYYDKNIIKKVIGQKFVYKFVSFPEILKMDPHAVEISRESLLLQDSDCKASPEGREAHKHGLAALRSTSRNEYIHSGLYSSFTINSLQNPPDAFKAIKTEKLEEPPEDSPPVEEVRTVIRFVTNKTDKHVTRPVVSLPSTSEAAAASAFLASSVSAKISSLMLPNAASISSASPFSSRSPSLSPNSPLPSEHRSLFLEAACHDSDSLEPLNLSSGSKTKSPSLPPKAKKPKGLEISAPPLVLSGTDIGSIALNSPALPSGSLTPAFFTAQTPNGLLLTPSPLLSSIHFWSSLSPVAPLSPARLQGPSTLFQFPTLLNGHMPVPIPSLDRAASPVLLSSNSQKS
# Method in brief: as §1
# FEV = molecular target: T7, FEV (Homo sapiens, UniProt Q99581 1-238); details: protein: recombinant; tags: N-terminal GST; dsDNA, one strand shown
# T7 sequence: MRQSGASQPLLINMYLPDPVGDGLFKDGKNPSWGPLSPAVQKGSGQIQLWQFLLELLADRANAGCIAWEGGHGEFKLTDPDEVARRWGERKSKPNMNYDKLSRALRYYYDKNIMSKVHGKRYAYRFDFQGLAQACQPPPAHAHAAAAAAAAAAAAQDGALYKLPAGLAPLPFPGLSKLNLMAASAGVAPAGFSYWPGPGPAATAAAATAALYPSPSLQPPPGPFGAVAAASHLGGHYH
# Method in brief: as §1
# ETV5 = ETV5 (Homo sapiens, UniProt P41161 1-510); details: protein: recombinant; tags: N-terminal GST; dsDNA, one strand shown
# Method in brief: as §1
# HSF1 = HSF1 (Homo sapiens, UniProt Q00613 1-529); details: protein: recombinant; tags: N-terminal GST; chain copies: 3; dsDNA, one strand shown
# Method in brief: as §1
# SPIC = molecular target: T8, SPIC (Homo sapiens, UniProt Q8N5J4 1-248); details: protein: recombinant; tags: N-terminal GST; dsDNA, one strand shown
# T8 sequence: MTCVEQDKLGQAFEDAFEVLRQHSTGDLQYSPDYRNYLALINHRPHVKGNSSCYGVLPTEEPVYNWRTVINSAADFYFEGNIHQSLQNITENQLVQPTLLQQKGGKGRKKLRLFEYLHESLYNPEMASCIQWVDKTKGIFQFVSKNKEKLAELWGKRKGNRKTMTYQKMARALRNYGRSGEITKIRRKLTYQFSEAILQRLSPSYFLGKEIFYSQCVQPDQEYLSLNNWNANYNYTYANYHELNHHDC
# Method in brief: as §1
# ELF4 = ELF4 (Homo sapiens, UniProt Q99607 1-663); details: protein: recombinant; tags: N-terminal GST; dsDNA, one strand shown
# Method in brief: as §1
# ELK4 = molecular target: T9, ELK4 (Homo sapiens, UniProt P28324-2 1-405); details: protein: recombinant; tags: N-terminal GST; dsDNA, one strand shown
# T9 sequence: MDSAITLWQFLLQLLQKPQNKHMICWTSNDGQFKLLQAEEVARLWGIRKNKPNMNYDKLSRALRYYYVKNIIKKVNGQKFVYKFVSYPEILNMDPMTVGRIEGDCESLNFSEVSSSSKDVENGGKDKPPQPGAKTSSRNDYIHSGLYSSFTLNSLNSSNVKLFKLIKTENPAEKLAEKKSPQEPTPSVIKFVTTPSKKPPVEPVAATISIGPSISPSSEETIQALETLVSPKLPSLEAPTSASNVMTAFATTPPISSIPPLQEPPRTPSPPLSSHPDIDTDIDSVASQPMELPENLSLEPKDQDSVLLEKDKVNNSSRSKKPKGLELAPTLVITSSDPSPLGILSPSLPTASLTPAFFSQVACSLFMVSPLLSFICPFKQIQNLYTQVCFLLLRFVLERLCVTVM
# Method in brief: as §1
# ETV2 = molecular target: T10, ETV2 (Homo sapiens, UniProt O00321 1-342); details: protein: recombinant; tags: N-terminal GST; dsDNA, one strand shown
# T10 sequence: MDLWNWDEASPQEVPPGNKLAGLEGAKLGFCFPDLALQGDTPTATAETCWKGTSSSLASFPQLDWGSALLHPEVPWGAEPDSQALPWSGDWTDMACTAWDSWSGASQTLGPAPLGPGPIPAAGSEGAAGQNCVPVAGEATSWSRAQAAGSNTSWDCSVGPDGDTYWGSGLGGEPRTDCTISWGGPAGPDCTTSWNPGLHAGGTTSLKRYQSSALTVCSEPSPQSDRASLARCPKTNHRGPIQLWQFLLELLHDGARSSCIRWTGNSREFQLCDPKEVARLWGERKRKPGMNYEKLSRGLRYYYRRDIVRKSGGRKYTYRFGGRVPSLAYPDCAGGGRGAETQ
# Method in brief: as §1
# ELF3 = molecular target: T11, ELF3 (Homo sapiens, UniProt P78545 1-371); details: protein: recombinant; tags: N-terminal GST; dsDNA, one strand shown
# T11 sequence: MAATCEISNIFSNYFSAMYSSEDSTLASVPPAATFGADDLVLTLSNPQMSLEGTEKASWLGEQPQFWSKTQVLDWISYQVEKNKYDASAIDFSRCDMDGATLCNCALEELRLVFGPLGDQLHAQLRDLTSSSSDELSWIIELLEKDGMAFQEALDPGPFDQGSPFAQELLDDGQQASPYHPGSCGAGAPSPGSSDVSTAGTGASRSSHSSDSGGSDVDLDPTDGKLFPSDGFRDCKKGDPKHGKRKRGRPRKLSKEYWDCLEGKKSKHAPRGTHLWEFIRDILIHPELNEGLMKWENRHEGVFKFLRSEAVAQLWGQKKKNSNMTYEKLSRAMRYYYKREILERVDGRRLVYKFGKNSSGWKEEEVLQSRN
# Method in brief: as §1
# CRX = CRX (Homo sapiens, UniProt O43186 1-299); details: protein: recombinant; tags: N-terminal GST; dsDNA, one strand shown
# Method in brief: as §1
# ETV1 = ETV1 (Homo sapiens, UniProt P50549 1-477); details: protein: recombinant; tags: N-terminal GST; dsDNA, one strand shown
# Method in brief: as §1
# Sequence of CRX (O43186 whole entry): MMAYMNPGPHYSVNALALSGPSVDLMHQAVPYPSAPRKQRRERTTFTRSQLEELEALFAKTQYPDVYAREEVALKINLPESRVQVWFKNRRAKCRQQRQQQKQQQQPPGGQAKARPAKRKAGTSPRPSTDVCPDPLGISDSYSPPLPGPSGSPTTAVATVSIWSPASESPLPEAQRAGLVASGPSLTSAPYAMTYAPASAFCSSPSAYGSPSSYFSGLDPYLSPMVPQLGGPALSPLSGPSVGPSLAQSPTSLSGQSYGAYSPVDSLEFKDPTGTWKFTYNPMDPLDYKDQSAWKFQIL
# Sequence of ETV1 (P50549 whole entry): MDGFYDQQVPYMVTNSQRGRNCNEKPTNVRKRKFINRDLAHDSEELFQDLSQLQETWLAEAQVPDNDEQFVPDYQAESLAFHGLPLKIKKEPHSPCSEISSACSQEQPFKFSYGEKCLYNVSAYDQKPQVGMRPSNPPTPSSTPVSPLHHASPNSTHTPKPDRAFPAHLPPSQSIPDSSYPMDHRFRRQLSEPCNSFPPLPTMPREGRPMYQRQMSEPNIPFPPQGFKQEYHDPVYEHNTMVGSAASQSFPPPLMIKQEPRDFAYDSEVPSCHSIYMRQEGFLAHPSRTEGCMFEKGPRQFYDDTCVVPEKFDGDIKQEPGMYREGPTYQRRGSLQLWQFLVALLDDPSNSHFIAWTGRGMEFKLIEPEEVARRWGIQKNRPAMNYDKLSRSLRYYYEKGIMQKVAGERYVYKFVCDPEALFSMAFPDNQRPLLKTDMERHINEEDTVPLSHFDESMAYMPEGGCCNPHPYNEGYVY
# Sequence of ELF4 (Q99607 whole entry): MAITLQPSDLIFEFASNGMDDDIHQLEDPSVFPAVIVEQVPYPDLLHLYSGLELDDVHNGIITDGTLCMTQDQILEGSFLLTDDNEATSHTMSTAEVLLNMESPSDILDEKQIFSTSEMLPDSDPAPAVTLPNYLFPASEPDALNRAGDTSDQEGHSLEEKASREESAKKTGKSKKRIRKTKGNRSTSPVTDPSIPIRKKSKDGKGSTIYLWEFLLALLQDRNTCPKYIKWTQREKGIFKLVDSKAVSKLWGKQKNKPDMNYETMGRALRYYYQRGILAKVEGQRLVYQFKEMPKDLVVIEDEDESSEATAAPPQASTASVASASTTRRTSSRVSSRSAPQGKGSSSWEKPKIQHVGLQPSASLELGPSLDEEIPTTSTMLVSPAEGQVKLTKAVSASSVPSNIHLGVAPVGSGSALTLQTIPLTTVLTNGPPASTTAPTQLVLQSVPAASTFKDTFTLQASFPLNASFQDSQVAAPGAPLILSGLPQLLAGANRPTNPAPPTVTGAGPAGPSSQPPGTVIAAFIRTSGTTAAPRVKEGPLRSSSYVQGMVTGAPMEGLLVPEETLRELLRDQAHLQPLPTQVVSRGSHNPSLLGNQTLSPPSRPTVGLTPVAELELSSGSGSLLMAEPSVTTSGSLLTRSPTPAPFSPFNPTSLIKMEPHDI
# Sequence of ELF1 (P32519 whole entry): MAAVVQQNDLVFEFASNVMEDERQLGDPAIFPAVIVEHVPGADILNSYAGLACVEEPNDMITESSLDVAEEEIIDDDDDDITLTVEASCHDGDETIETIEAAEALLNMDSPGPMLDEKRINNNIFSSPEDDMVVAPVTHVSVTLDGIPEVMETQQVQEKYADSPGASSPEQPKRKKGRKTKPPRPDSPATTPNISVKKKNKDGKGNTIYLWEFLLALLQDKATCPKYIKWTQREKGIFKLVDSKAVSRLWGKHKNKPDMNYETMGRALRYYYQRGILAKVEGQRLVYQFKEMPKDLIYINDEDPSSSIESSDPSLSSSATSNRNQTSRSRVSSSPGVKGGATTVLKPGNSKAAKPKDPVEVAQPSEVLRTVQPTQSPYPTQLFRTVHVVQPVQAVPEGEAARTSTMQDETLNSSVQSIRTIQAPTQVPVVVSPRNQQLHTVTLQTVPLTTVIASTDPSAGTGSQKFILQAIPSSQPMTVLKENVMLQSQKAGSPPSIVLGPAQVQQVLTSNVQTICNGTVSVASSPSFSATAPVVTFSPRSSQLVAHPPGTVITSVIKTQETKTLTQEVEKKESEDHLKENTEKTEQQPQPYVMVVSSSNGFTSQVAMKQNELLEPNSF
# Sequence of HSF1 (Q00613 whole entry): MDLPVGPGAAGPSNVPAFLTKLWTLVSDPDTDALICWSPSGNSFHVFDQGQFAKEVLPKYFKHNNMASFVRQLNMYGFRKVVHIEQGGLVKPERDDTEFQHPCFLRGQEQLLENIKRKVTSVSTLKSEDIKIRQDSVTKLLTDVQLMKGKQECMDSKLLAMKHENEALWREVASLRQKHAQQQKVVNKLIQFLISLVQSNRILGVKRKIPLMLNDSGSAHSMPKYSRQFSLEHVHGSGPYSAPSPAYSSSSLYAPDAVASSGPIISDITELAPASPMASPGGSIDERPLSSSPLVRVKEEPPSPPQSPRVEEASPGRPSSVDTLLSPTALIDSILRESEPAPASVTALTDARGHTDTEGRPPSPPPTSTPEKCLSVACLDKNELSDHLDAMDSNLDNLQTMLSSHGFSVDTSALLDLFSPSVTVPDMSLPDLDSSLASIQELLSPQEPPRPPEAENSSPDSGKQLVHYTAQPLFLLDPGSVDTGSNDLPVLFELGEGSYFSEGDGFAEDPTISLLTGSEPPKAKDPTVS
# Sequence of SPIB (Q01892 whole entry): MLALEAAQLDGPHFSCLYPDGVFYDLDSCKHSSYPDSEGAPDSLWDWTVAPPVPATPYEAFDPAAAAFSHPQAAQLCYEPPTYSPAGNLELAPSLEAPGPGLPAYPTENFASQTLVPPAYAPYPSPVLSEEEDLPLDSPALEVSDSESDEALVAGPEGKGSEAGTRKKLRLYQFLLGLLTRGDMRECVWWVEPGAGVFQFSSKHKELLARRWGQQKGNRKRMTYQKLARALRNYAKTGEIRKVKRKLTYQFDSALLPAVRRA
# Sequence of ETV5 (P41161 whole entry): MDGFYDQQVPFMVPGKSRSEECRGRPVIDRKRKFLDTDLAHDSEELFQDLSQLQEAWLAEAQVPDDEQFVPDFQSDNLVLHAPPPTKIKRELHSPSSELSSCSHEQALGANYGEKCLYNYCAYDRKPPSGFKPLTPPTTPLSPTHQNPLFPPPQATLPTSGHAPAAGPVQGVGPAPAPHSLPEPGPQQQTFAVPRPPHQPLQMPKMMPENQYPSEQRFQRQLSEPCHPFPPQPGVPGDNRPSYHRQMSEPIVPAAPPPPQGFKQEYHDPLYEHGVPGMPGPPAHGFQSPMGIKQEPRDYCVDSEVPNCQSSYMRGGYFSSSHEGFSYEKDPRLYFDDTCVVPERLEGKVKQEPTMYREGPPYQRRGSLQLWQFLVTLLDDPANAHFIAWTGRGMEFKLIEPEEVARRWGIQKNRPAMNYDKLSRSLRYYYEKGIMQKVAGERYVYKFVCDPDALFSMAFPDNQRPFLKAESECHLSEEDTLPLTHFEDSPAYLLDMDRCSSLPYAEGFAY
sequence,measurement,setting,value
GCCTCT,binding signal,FLI1,"1.39 fold enrichment (6-mer frequency, TF over GST control)"
same,binding signal,ELK1,"1.38 fold enrichment (6-mer frequency, TF over GST control)"
same,binding signal,GABPA,"1.37 fold enrichment (6-mer frequency, TF over GST control)"
same,binding signal,ERG,"1.35 fold enrichment (6-mer frequency, TF over GST control)"
same,binding signal,ELF1,"1.36 fold enrichment (6-mer frequency, TF over GST control)"
same,binding signal,EHF,"1.29 fold enrichment (6-mer frequency, TF over GST control)"
same,binding signal,SPI1,"1.31 fold enrichment (6-mer frequency, TF over GST control)"
same,binding signal,SPIB,"1.42 fold enrichment (6-mer frequency, TF over GST control)"
same,binding signal,ELK3,"1.32 fold enrichment (6-mer frequency, TF over GST control)"
same,binding signal,FEV,"1.39 fold enrichment (6-mer frequency, TF over GST control)"
same,binding signal,ETV5,"1.39 fold enrichment (6-mer frequency, TF over GST control)"
same,binding signal,HSF1,"1.25 fold enrichment (6-mer frequency, TF over GST control)"
same,binding signal,SPIC,"1.21 fold enrichment (6-mer frequency, TF over GST control)"
same,binding signal,ELF4,"1.42 fold enrichment (6-mer frequency, TF over GST control)"
same,binding signal,ELK4,"1.28 fold enrichment (6-mer frequency, TF over GST control)"
same,binding signal,ETV2,"1.45 fold enrichment (6-mer frequency, TF over GST control)"
same,binding signal,ELF3,"1.28 fold enrichment (6-mer frequency, TF over GST control)"
same,binding signal,CRX,"1.28 fold enrichment (6-mer frequency, TF over GST control)"
same,binding signal,ETV1,"1.32 fold enrichment (6-mer frequency, TF over GST control)"
